Data from publication PMC7862700, “An all-to-all approach to the identification of sequence-specific readers for epigenetic DNA modifications on cytosine”.

What was measured:
Assay in all cases: DAPPL (digital affinity profiling via proximity ligation, sequencing); 10 mM Tris-HCl pH 7.5, 50 mM NaCl, 1 mM DTT, 4% glycerol, room temperature, 30 min; GST-TFs on glutathione beads, 16-mer random dsDNA library, 0.1% formaldehyde crosslink after washing; high values mean tight binding
FLI1 = target: T1, FLI1 (Homo sapiens, UniProt Q01543 1-452); conditions: protein: recombinant; tags: N-terminal GST; dsDNA, one strand shown
T1 sequence: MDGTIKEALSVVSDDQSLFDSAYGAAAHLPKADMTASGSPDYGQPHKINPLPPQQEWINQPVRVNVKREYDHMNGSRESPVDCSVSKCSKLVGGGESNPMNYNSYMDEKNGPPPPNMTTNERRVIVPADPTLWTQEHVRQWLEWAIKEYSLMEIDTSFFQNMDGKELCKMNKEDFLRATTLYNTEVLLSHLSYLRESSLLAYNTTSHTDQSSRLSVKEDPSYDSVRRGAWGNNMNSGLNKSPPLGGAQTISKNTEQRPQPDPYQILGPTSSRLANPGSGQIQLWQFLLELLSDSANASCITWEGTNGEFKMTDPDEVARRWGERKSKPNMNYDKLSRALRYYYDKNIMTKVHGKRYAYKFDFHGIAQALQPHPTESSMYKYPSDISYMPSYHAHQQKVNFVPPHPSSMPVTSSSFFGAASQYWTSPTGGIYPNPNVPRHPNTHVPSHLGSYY
Outline: (§1)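 Yeast served to express human transcription factors as GST fusions, which were then captured on glutathione beads and labelled with DNA barcodes. Pooled with a tag-only sample, they were incubated with 200 nmole of a 16-mer random double-stranded DNA library for 30 min at room temperature in Tris/NaCl/DTT/glycerol buffer, washed, crosslinked with 0.1% formaldehyde, ligated by proximity, amplified by PCR and sequenced. Dividing each hexamer's read frequency for a factor by its frequency for the tag-only sample gives the binding signal.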

ELK1 = target: T2, ELK1 (Homo sapiens, UniProt P19419 1-428); conditions: protein: recombinant; tags: N-terminal GST; dsDNA, one strand shown
T2 sequence: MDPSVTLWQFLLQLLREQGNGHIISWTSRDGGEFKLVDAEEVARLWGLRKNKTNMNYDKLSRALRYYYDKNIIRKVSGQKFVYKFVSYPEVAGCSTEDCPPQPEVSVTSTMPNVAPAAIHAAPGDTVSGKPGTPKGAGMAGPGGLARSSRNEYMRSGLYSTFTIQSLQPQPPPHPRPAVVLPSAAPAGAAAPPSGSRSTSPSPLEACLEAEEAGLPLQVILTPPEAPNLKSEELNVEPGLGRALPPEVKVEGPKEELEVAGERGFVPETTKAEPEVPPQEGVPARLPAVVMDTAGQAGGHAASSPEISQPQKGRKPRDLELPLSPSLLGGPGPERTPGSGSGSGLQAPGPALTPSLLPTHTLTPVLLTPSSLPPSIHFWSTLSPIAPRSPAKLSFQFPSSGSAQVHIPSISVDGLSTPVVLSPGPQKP
Outline: as §1

GABPA = target: T3, GABPA (Homo sapiens, UniProt Q06546 1-454); conditions: protein: recombinant; tags: N-terminal GST; dsDNA, one strand shown
T3 sequence: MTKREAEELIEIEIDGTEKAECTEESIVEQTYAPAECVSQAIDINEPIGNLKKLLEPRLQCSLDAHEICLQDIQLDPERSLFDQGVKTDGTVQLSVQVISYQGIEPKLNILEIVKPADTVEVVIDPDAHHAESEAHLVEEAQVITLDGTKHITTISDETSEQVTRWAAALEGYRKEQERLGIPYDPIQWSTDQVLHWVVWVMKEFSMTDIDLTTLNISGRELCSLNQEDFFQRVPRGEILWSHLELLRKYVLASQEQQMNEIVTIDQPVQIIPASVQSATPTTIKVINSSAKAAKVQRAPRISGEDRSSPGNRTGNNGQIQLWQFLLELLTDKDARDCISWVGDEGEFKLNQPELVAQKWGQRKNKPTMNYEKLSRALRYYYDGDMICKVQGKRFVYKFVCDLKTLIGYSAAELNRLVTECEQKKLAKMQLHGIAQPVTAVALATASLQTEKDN
Outline: as §1

ERG = target: T4, ERG (Homo sapiens, UniProt P11308 1-479); conditions: protein: recombinant; tags: N-terminal GST; dsDNA, one strand shown
T4 sequence: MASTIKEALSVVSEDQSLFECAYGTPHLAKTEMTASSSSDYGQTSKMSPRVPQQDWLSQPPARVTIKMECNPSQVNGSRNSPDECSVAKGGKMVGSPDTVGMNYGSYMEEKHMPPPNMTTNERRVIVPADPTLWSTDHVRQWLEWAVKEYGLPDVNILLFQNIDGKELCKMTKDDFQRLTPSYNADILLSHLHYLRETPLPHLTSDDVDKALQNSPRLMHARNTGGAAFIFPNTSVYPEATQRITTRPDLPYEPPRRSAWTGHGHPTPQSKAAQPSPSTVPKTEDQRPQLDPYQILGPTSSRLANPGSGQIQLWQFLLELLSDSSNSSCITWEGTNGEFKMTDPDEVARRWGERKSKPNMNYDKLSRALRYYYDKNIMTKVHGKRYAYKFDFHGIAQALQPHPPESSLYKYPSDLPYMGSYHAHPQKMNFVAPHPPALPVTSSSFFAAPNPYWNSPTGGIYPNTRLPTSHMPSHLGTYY
Outline: as §1

ELF1 = ELF1 (Homo sapiens, UniProt P32519 1-619); conditions: protein: recombinant; tags: N-terminal GST; dsDNA, one strand shown
Sequence of ELF1 (P32519 whole entry): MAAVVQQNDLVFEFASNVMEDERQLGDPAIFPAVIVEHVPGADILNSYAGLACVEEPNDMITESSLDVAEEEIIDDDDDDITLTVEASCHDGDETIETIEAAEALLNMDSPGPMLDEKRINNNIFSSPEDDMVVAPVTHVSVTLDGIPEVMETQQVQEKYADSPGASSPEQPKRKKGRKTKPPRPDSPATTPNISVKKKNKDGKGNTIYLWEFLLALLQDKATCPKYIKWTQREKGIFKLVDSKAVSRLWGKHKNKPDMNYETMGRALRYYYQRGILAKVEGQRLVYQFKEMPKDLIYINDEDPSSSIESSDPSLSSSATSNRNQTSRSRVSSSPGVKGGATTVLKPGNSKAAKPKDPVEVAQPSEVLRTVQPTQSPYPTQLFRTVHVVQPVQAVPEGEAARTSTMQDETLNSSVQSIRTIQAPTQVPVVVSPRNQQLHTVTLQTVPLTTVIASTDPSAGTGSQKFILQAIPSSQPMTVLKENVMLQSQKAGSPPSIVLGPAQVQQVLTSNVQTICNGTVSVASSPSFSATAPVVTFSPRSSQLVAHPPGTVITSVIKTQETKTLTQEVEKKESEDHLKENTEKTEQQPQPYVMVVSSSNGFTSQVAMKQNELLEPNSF
Outline: as §1

EHF = target: T5, EHF (Homo sapiens, UniProt Q9NZC4 1-300); conditions: protein: recombinant; tags: N-terminal GST; dsDNA, one strand shown
T5 sequence: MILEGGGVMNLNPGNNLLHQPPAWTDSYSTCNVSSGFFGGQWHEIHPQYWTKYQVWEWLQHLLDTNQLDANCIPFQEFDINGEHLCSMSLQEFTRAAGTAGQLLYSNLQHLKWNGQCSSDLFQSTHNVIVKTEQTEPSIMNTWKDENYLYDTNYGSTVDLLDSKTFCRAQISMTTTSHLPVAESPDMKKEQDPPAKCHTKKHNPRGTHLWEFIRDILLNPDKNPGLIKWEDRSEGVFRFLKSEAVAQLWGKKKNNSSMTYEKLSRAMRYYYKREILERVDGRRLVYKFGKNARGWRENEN
Outline: as §1

SPI1 = SPI1 (Homo sapiens, UniProt P17947 1-270); conditions: protein: recombinant; tags: N-terminal GST; dsDNA, one strand shown
Outline: as §1

SPIB = SPIB (Homo sapiens, UniProt Q01892 1-262); conditions: protein: recombinant; tags: N-terminal GST; dsDNA, one strand shown
Sequence of SPIB (Q01892 whole entry): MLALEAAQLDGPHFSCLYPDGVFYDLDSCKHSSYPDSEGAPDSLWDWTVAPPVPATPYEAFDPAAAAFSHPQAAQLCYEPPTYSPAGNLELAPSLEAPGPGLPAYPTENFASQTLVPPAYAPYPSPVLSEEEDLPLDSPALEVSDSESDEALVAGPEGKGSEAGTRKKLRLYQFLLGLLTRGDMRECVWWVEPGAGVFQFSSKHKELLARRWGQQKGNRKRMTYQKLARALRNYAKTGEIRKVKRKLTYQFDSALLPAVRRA
Outline: as §1

ELK3 = target: T6, ELK3 (Homo sapiens, UniProt P41970 1-407); conditions: protein: recombinant; tags: N-terminal GST; dsDNA, one strand shown
T6 sequence: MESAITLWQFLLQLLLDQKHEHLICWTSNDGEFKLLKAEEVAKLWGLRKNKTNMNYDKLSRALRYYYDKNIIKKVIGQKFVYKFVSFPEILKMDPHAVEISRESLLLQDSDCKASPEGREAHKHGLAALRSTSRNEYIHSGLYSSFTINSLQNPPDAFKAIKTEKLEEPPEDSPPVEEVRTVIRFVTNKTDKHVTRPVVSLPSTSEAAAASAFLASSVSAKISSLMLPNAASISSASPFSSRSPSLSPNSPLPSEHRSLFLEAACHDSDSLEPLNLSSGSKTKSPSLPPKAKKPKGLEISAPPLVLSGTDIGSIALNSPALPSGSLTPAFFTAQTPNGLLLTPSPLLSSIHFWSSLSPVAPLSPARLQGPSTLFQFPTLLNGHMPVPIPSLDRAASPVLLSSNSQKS
Outline: as §1

FEV = target: T7, FEV (Homo sapiens, UniProt Q99581 1-238); conditions: protein: recombinant; tags: N-terminal GST; dsDNA, one strand shown
T7 sequence: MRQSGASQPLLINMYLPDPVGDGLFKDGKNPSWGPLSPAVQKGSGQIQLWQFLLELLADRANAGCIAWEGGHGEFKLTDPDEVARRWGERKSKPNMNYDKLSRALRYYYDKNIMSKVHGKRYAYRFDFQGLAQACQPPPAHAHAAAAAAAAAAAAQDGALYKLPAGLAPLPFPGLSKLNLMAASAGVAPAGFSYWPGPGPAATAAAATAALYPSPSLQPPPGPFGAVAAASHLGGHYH
Outline: as §1

ETV5 = ETV5 (Homo sapiens, UniProt P41161 1-510); conditions: protein: recombinant; tags: N-terminal GST; dsDNA, one strand shown
Sequence of ETV5 (P41161 whole entry): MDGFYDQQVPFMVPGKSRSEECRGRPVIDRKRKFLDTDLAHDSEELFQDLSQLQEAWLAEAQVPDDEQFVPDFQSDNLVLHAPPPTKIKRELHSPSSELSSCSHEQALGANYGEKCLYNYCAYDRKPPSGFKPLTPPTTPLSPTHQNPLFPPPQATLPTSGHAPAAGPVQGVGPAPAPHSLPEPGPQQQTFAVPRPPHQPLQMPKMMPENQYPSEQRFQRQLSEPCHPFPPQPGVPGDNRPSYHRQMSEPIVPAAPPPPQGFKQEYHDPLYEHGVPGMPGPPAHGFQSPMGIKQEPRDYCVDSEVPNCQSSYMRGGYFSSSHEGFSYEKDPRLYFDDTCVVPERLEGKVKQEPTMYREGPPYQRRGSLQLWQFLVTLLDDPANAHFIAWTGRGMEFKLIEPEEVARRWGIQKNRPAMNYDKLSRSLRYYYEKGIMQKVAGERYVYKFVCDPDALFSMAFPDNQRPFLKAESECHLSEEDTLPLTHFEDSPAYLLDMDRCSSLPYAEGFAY
Outline: as §1

HSF1 = HSF1 (Homo sapiens, UniProt Q00613 1-529); conditions: protein: recombinant; tags: N-terminal GST; chain copies: 3; dsDNA, one strand shown
Sequence of HSF1 (Q00613 whole entry): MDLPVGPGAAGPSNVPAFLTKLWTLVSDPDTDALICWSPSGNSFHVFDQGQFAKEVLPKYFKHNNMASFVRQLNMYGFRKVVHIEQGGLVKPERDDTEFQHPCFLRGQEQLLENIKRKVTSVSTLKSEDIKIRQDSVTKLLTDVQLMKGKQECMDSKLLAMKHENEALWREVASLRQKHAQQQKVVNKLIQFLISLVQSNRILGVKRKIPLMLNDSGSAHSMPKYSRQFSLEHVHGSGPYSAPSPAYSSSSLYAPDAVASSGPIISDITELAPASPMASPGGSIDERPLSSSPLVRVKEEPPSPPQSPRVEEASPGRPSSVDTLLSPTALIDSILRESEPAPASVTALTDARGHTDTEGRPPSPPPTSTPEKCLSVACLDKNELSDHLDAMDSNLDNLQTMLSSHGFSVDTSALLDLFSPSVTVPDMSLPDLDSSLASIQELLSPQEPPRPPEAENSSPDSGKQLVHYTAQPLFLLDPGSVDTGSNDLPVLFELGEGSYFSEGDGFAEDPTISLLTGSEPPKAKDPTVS
Outline: as §1

SPIC = target: T8, SPIC (Homo sapiens, UniProt Q8N5J4 1-248); conditions: protein: recombinant; tags: N-terminal GST; dsDNA, one strand shown
T8 sequence: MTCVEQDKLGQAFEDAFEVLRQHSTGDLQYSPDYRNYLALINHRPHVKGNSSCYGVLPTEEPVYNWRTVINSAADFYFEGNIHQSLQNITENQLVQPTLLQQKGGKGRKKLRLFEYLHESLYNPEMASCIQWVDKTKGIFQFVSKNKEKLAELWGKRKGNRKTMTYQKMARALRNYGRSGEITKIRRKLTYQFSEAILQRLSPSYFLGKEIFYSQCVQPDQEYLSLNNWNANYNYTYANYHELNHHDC
Outline: as §1

ELF4 = ELF4 (Homo sapiens, UniProt Q99607 1-663); conditions: protein: recombinant; tags: N-terminal GST; dsDNA, one strand shown
Sequence of ELF4 (Q99607 whole entry): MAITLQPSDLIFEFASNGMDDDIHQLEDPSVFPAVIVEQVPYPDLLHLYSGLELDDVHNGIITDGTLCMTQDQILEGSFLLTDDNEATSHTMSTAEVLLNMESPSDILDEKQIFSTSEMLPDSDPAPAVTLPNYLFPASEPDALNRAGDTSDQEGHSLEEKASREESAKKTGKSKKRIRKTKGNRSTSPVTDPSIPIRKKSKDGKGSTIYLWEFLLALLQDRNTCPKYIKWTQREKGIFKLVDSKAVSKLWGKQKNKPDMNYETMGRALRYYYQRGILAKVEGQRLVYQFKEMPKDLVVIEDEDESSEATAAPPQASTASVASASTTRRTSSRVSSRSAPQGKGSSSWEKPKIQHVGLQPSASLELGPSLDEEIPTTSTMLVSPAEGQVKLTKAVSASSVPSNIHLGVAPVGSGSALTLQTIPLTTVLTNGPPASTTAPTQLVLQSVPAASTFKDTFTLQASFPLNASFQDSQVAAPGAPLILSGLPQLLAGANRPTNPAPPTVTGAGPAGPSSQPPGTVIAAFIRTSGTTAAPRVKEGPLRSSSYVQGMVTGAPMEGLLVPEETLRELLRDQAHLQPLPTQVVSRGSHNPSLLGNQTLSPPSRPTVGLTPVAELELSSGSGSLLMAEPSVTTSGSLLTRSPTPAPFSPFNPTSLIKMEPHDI
Outline: as §1

ELK4 = target: T9, ELK4 (Homo sapiens, UniProt P28324-2 1-405); conditions: protein: recombinant; tags: N-terminal GST; dsDNA, one strand shown
T9 sequence: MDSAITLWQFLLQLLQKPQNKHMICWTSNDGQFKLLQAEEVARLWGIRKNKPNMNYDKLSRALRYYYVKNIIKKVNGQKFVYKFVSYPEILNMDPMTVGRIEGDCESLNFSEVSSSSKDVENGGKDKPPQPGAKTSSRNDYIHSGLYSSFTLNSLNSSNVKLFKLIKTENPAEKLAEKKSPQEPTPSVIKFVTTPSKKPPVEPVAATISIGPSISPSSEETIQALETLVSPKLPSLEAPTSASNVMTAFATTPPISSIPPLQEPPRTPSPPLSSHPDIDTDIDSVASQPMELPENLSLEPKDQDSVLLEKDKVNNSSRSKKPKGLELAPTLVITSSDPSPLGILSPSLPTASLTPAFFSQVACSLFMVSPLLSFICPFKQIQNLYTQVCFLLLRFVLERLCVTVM
Outline: as §1

ETV2 = target: T10, ETV2 (Homo sapiens, UniProt O00321 1-342); conditions: protein: recombinant; tags: N-terminal GST; dsDNA, one strand shown
T10 sequence: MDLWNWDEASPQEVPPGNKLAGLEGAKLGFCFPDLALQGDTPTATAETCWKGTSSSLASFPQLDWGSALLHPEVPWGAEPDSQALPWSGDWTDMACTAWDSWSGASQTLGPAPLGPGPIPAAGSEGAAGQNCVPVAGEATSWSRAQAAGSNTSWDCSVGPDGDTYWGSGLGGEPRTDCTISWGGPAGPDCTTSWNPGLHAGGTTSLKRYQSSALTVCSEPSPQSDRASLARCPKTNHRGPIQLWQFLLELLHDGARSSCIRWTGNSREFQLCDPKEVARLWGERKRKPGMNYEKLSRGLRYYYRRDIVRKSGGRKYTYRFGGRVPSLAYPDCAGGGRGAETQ
Outline: as §1

ELF3 = target: T11, ELF3 (Homo sapiens, UniProt P78545 1-371); conditions: protein: recombinant; tags: N-terminal GST; dsDNA, one strand shown
T11 sequence: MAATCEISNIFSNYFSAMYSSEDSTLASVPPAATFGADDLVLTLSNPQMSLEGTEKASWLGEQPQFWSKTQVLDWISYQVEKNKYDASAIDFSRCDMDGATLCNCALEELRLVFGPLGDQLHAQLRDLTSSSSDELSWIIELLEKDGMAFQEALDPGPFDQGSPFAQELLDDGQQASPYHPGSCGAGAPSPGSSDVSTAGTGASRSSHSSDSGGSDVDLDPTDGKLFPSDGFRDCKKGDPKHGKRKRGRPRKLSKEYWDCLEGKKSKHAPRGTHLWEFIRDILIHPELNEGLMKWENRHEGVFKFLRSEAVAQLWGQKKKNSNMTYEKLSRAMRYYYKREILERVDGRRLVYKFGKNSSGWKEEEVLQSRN
Outline: as §1

CRX = CRX (Homo sapiens, UniProt O43186 1-299); conditions: protein: recombinant; tags: N-terminal GST; dsDNA, one strand shown
Sequence of CRX (O43186 whole entry): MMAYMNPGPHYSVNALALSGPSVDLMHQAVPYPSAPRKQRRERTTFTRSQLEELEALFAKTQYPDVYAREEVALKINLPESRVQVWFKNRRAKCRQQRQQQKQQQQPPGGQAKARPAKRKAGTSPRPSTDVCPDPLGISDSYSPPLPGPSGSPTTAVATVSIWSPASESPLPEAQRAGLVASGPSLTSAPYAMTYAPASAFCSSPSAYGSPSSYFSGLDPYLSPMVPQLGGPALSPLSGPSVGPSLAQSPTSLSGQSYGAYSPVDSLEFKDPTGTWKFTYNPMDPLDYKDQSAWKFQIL
Outline: as §1

ETV1 = ETV1 (Homo sapiens, UniProt P50549 1-477); conditions: protein: recombinant; tags: N-terminal GST; dsDNA, one strand shown
Sequence of ETV1 (P50549 whole entry): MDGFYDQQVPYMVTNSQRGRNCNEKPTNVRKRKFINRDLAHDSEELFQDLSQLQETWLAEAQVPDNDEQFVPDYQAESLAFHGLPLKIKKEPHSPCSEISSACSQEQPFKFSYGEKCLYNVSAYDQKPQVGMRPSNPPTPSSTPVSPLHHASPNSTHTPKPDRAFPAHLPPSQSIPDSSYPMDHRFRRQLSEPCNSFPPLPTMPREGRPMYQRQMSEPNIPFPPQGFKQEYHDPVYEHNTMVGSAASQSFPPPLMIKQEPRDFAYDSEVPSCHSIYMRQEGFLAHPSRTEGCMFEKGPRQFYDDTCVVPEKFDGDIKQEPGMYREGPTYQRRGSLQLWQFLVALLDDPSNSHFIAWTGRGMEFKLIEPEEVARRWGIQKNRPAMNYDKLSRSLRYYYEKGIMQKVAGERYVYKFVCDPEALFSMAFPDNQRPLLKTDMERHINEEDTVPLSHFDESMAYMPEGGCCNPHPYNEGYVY
Outline: as §1

ATAACA was tested, and the binding signal (FLI1) was 1.2 fold enrichment (6-mer frequency, TF over GST control), the binding signal (ELK1) was 1.29 fold enrichment (6-mer frequency, TF over GST control) and the binding signal (GABPA) was 1.22 fold enrichment (6-mer frequency, TF over GST control). For the same sequence, the binding signal (ERG) was 1.25 fold enrichment (6-mer frequency, TF over GST control), the binding signal (ELF1) was 1.28 fold enrichment (6-mer frequency, TF over GST control) and the binding signal (EHF) was 1.19 fold enrichment (6-mer frequency, TF over GST control). For the same sequence, the binding signal (SPI1) was 1.16 fold enrichment (6-mer frequency, TF over GST control), the binding signal (SPIB) was 1.33 fold enrichment (6-mer frequency, TF over GST control) and the binding signal (ELK3) was 1.24 fold enrichment (6-mer frequency, TF over GST control). For the same sequence, the binding signal (FEV) was 1.28 fold enrichment (6-mer frequency, TF over GST control), the binding signal (ETV5) was 1.25 fold enrichment (6-mer frequency, TF over GST control) and the binding signal (HSF1) was 1.2 fold enrichment (6-mer frequency, TF over GST control). The binding signal (SPIC) was 1.31 fold enrichment (6-mer frequency, TF over GST control), the binding signal (ELF4) was 1.28 fold enrichment (6-mer frequency, TF over GST control) and the binding signal (ELK4) was 1.2 fold enrichment (6-mer frequency, TF over GST control). The binding signal (ETV2) was 1.28 fold enrichment (6-mer frequency, TF over GST control), the binding signal (ELF3) was 1.21 fold enrichment (6-mer frequency, TF over GST control) and the binding signal (CRX) was 1.39 fold enrichment (6-mer frequency, TF over GST control). The binding signal (ETV1) was 1.24 fold enrichment (6-mer frequency, TF over GST control).
